Test results reported in PubChem BioAssay AID588342 (National Center for Advancing Translational Sciences (NCATS), 2011).
The whole screen tested about 360,000 compounds, of which about 25,000 (6.9%) were called active. Entries that show only a call come without a potency. Inconclusive results (about 9%) are left out. Only a selection was taken, and actives are over-represented in it overall. A number with no mark means an inactive call. Calls come from the whole dose curve; as a rule, active = well fitted inhibition curve with a large enough effect; inconclusive = small, poorly fitted or top-dose-only effect; inactive = flat fitted curve, though single readings scatter.

The compounds below were run against Luciferin 4-monooxygenase (Photinus pyralis) (UniProt P08659) (assay: qHTS profiling assay for firefly luciferase inhibitor/activator using purifed enzyme and Km concentrations of substrates (counterscreen for miR-21 project)). Settings: purified FLuc, luminescence inhibition; series mostly up to 57.5 µM.
Chain of Luciferin 4-monooxygenase (Photinus pyralis) (P08659 whole entry, looked up): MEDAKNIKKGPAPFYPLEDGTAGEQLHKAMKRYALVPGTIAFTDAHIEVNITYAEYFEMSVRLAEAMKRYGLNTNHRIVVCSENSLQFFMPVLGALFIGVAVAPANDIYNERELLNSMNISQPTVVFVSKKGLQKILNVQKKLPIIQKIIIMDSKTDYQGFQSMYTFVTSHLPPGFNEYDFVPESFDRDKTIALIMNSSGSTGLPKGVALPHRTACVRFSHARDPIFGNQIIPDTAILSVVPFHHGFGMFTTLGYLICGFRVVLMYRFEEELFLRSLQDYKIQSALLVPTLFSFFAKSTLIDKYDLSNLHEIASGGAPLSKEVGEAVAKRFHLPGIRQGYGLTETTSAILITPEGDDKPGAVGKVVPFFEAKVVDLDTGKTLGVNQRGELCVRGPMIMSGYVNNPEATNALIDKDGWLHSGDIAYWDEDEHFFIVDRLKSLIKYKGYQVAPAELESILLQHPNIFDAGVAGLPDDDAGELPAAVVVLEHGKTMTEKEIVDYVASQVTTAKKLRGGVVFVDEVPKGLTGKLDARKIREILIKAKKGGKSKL
Summary of the method: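 Purified P. pyralis luciferase (10nM final) with 10uM D-luciferin and 10uM ATP (Km levels) in 50mM Tris acetate pH 7.5, 10mM Mg acetate, 0.01% Tween-20, 0.05% BSA; qHTS 6-point titration, ~60 µM downward; luminescence read.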
Note: nearly all actives have a fitted effect of over 55% in size.
Potency is the fitted concentration of half-maximal effect.

| Structure (SMILES) | Potency | activity change, negative = inhibition |
| --- | --- | --- |
| Cc1ccc(S(=O)(=O)c2c(Nc3cccc(Cl)c3)sc(C(=O)c3ccc4c(c3)OCO4)c2N)cc1 | inactive | – |
| COc1ccc(CNC(=O)c2cc3c(=O)[nH]c4ccccc4c3s2)cc1 | inactive | – |
| COc1ccc(CC(=O)Nc2ccc(-c3nc4ccccc4s3)c(C)c2)cc1 | inactive | – |
| COc1ccc(C)cc1NC(=O)CCCN1C(=O)NC(C)(C)C1=O | inactive | – |
| CCOC(=O)c1c(CC(C)C)csc1/N=C/C1=C(O)CCCC1=O | inactive | – |
| Cc1ccc(NC(=O)c2ccc(Oc3ncccn3)cc2)cc1 | 15.1 µM (active) | – |
| O=C(NC(=O)N1CCOCC1)c1ccccc1 | inactive | – |
| COc1ccc(/C=C(\C#N)c2c[nH]c3ccccc23)cc1 | 19 µM (active) | – |
| Cc1ccsc1/C=N/n1c(=S)[nH]nc(C)c1=O | inactive | – |
| S=c1[nH]nc(/C=C/c2ccccc2)o1 | 26.9 µM (active) | – |
| CCCCCCn1nnc2sc(-c3ccccc3)cc2c1=O | inactive | – |
| CN1CCN(c2ccc(S(=O)(=O)Nc3ccccc3)cc2[N+](=O)[O-])CC1 | inactive | – |
| O=C(N/N=C/C=C/c1ccco1)c1cccs1 | 26.9 µM (active) | – |
| COc1ccc(NC(=O)NC(C)c2c(-n3cccc3)sc(C)c2C)cc1OC (centres undefined) | inactive | – |
| Cc1occc(=O)c1OCc1ccc(F)cc1 | inactive | – |
| O=C(COC(=O)c1ccccc1C(=O)c1ccccc1)c1ccco1 | inactive | – |
| Cc1ccc(NC(=S)Nc2ncccc2C)c(C)c1 | 6.75 µM (active) | – |
| CCN(CC)C(=O)Oc1ccc(OC(=O)N(CC)CC)cc1 | inactive | – |
| CC1=C(C(=O)OCc2ccc(C)cc2)C(c2ccccc2Cl)CC(=O)N1 (centres undefined) | inactive | – |
| O=C(/C=C/c1c(F)cccc1Cl)Nc1nn[nH]n1 | inactive | – |
| CCCCOC(=O)/C(C#N)=C/c1ccc(-c2cccc(C(F)(F)F)c2)o1 | inactive | – |
| Cc1cc(CO)nn1-c1ccc([N+](=O)[O-])cc1 | inactive | – |
| Cc1ccccc1CNC(=O)c1cccc(NC(=O)c2nsc3ccccc23)c1 | 5.36 µM (active) | – |
| Cc1cc(C(=O)COC(=O)CNC(=O)c2ccc(F)cc2)c(C)n1Cc1ccco1 | 6.75 µM (active) | – |
| CCC1CCCCN1C(=S)Nc1ccc(SC(F)F)cc1 (centres undefined) | 12 µM (active) | – |
| CN(CCOc1ccccc1)C(=O)c1cc(COc2c(F)cccc2F)on1 | inactive | – |

| Structure (SMILES) | Potency | activity change, negative = inhibition |
| --- | --- | --- |
| CCN(CCCNC(=O)c1cc(Nc2ccc(OC)cc2)nc2ccccc12)c1cccc(C)c1 | inactive | – |
| O=C(CCN1C(=O)c2ccncc2C1=O)Nc1ccc2c(c1)OCCO2 | inactive | – |
| COc1ccc(/C=C/c2noc(-c3ccccc3OC(C)=O)n2)cc1 | 15.1 µM (active) | – |
| Fc1ccc(Nc2nc(SCc3ccccc3Cl)nc3ccccc23)cc1 | inactive | – |
| CC(C)(C)OC(=O)N1CCC(c2c(C(=O)Nc3ccc4c(c3)OCO4)cnn2-c2ccccc2)CC1 | inactive | – |
| Cc1ccc(S(=O)(=O)N(C)C)cc1NC(=O)c1ccccc1Br | inactive | – |
| CC(=O)Oc1ccccc1C1=NN(C(C)=O)C(c2ccccc2)C1 (centres undefined) | inactive | – |
| Cc1ccc(COC(=O)CN2C(=O)NC3(CCCC3)C2=O)cc1 | inactive | – |
| Cn1c(=O)c2c(nc(SCC(=O)Nc3ccc(F)cc3)n2Cc2ccc(Cl)cc2)n(C)c1=O | inactive | – |
| Cc1ccc(-c2csc(NC(=O)C3=COCCO3)n2)cc1C | 6.75 µM (active) | – |
| COc1ccccc1C(=O)Nn1cnnc1 | inactive | – |
| COc1cccc(C2Nc3cccc4cccc(c34)N2)c1 | 26.9 µM (active) | – |
| COc1ccc(NC(=O)c2ccco2)cc1NC(=O)COc1ccc(C)c(C)c1 | inactive | – |
| CC1CCN(C(=S)c2ccc(-c3ccc(Cl)cc3Cl)o2)CC1 | 12 µM (active) | – |
| Cc1cccc(-n2c(SCC(N)=O)nc3c(oc4ccccc43)c2=O)c1 | inactive | – |
| O=C(Cc1cccs1)N1CCCC(c2nc(-c3ccc(S(=O)(=O)N4CCCC4)cc3)no2)C1 (centres undefined) | inactive | – |
| CCOC(=O)C1CCCN(CCSc2ccc(C)cc2)C1 (centres undefined) | inactive | – |
| Cc1c(CNC2CCCCC2)c(C(=O)O)c(C)n1Cc1cccc(Cl)c1 | inactive | – |
| Cc1cc(C)cc(NC(=O)NC2CCCCCCC2)c1 | 10.7 µM (active) | – |
| CCOC(=O)c1sc(N)c(C#N)c1COC(=O)C1=COCCO1 | inactive | – |
| CC[C@]1(c2ccccc2OC)C(=O)N(C(=O)OC)N1C(=O)OC | inactive | – |
| Oc1ccc(/C=N/Nc2nc(-c3ccccc3F)nc3ccccc23)c(O)c1 | 10.7 µM (active) | – |
| Cc1cccc(NC(=O)CSCC(=O)Nc2nnc(C3CC3)s2)c1 | inactive | – |
| CNC(=O)c1sc(NCc2ccccc2OC)nc1C | inactive | – |
| N#Cc1nc(/C=C/c2ccc(F)cc2)oc1NC1CCCCC1 | inactive | – |
| CCN(C(=O)Cn1c(=O)nc(-c2ccccc2)c2cc(Cl)ccc21)c1cccc(C)c1 | inactive | – |

| Structure (SMILES) | Potency | activity change, negative = inhibition |
| --- | --- | --- |
| CCc1ccc(N(CC)C(=O)CCn2cnc3onc(-c4ccc(F)cc4)c3c2=O)cc1 | inactive | – |
| COc1ccc(CCC(=O)NCc2ccc3c(c2)CCN3C(=O)c2ccc(F)cc2)cc1 | inactive | – |
| COc1ccc(F)cc1C(=O)COC(=O)c1n[nH]c(=O)c2ccccc12 | inactive | – |
| CCOC(=O)COc1cc(O)c2c(=O)cc(-c3ccccc3)oc2c1 | inactive | – |
| O=C(N/N=C/c1ccc([N+](=O)[O-])cc1)c1c[nH]c2ccccc12 | inactive | – |
| CCCCOc1ccc(CNC(=O)c2ccc3c(c2)N(C)C(=O)C2CCCCN32)cc1 (centres undefined) | inactive | – |
| Oc1ccccc1-c1nc(/C=C/c2ccc(F)cc2)no1 | 0.757 µM (active) | – |
| COc1ccc(S(=O)(=O)Nc2cc(C)on2)cc1NC(C)=O | inactive | – |
| CC(=O)c1ccc(OCCCC(=O)Nc2ccc(C)c(S(=O)(=O)N3CCOCC3)c2)cc1 | inactive | – |
| CC(OC(=O)c1ccccc1N1C(=O)C2C3CCC(C3)C2C1=O)C(=O)c1ccccc1 (centres undefined) | inactive | – |
| Cc1ccc(N(CC(=O)NCC(C)c2ccccc2)S(=O)(=O)N(C)C)cc1 (centres undefined) | inactive | – |
| Cc1ccc(-n2c(=O)c3cccnc3n2CC(=O)Nc2ccccc2C(F)(F)F)cc1C | inactive | – |
| Cc1cc(C)c(C#N)c(N2CCC(C(N)=O)CC2)n1 | inactive | – |
| CSCCC(NC(=O)c1ccco1)C(=O)NCCc1ccc(F)cc1 (centres undefined) | inactive | – |
| COCn1c(COc2ccccc2)nc2ccccc21 | 16.9 µM (active) | – |
| C/C(CC(=O)Nc1cccc(F)c1)=N\NC(=O)C(=O)NC1CCCCC1 | inactive | – |
| C=CCC(NC(=O)Cc1ccccc1)C(=O)NCCC (centres undefined) | inactive | – |
| O=C(NCC12CC3CC(CC(C3)C1)C2)c1cc2nc(-c3ccccc3)cc(C(F)(F)F)n2n1 | inactive | – |
| COC(=O)c1scc(-c2ccccc2)c1S(=O)(=O)Nc1ccccc1 | inactive | – |
| CC(=O)Nc1cccc(C(=O)OCC(=O)NCc2cc(C)c(O)c(C)c2)c1 | 15.1 µM (active) | – |
| COc1cc(Nc2nc(-c3ccc(OC)c(OC)c3)nc3ccccc23)cc(OC)c1 | inactive | – |
| CCOC(=O)c1ccc(-c2ccc(/C=C(\C#N)C(=O)Nc3ccc(OCC)cc3)o2)cc1 | inactive | – |
| CC(=O)Nc1ccc(S(=O)(=O)N(C)CC(=O)NCCC2=CCCCC2)cc1 | inactive | – |
| C[C@@H]1O[C@@H](OC[C@H]2O[C@@H](Oc3c(-c4ccc(O)cc4)oc4cc(O)cc(O)c4c3=O)[C@H](O)[C@@H](O)[C@@H]2O)[C@H](O)[C@H](O)[C@H]1O | inactive | – |
| Cc1nc(SCCOc2ccc(Cl)cc2)[nH]c(=O)c1Cc1ccccc1 | inactive | – |
| O=C(NNS(=O)(=O)c1ccccc1C(F)(F)F)c1cc2ncc(C(F)(F)F)cc2s1 | inactive | – |

| Structure (SMILES) | Potency | activity change, negative = inhibition |
| --- | --- | --- |
| Cc1ccc(S(=O)(=O)N2CCCCC2)cc1NC(=O)c1cccnc1 | inactive | – |
| CN(C)CCCNC(=S)N1CCN(c2nc(-c3ccccc3)cs2)CC1 | inactive | – |
| COc1ccc(C2CC(c3cccs3)=NN2c2ccc(F)cc2)cc1OC (centres undefined) | inactive | – |
| S=C(c1ccccc1)N1CCCC1 | inactive | – |
| COc1ccc(OC)c(S(=O)(=O)Nc2c(C)nn(C)c2C)c1 | inactive | – |
| O=C(O[C@@H]1[C@H](Cc2ccccc2)NS(=O)(=O)[C@H]2C[C@@H]3C=C[C@]12O3)c1ccccc1Br | inactive | – |
| COc1cc(Cl)c(C)cc1NC(=O)CSc1nnc(-c2ccco2)n1CC(C)C | inactive | – |
| Cn1c(CC(=O)Nc2ccccc2)nnc1SCC(=O)c1ccccc1 | inactive | – |
| CCCn1c(=N)c(C(=O)NCc2ccccc2)cc2c(=O)n3cccc(C)c3nc21 | inactive | – |
| CNC(=O)n1ccc(C(=O)N2CCCCC2)n1 | – | 2.3% [at 2.3 µM] |
| O=C(Cc1nc2ccccc2[nH]c1=O)c1ccc(Cl)cc1 | 0.757 µM (active) | – |
| CNC(=S)NNC(=O)c1ccc(N(C)C)cc1 | inactive | – |
| Cc1ccccc1N1CC(C(=O)Nc2nnc(SCCC3OCCO3)s2)CC1=O (centres undefined) | inactive | – |
| COc1ccc(N2CCN(C3=NS(=O)(=O)C(c4cccc(Br)c4)=C3C)CC2)cc1 | inactive | – |
| CCOc1ccc(NC(=O)CN(C)C(=O)c2cccc(S(=O)(=O)N3CCCC3)c2)cc1OCC | inactive | – |
| COc1ccc(CCNC(=O)c2ccc(-n3c(C)cc4c3CCCC4)cc2)cc1OC | inactive | – |
| O=C(COC(=O)CNC(=O)c1ccco1)Nc1ccc(F)cc1 | inactive | – |
| O=S(=O)(Nc1ccc2nc(-c3ccco3)[nH]c2c1)c1ccccc1 | 12 µM (active) | – |
| CCOC(=O)c1csc(NC(=O)Nc2cccc(OC)c2)n1 | inactive | – |
| Cc1c(NC(=O)Nc2ccc(F)c(Cl)c2)c(=O)n(-c2ccccc2)n1C | inactive | – |
| COc1cc(Cl)ccc1Nc1ncc(C(=O)N2CCN(c3ccccc3OC)CC2)c2ccccc12 | inactive | – |
| CN(Cc1ccccc1)c1nc2c(c(=O)[nH]c(=O)n2C)n1CCSc1nc2ccccc2[nH]1 | inactive | – |
| Cc1cccc(-n2ncc3c(N4CCc5ccccc54)ncnc32)c1 | 0.536 µM (active) | – |
| O=C(Nc1cccc(C(=O)N2CCCC2)c1)c1ccccc1 | inactive | – |
| Cc1cc(-c2ccccc2)n2nc(C)c(-c3ccccc3)c2n1 | 16.9 µM (active) | – |
| Cc1nnc(SCC(=O)N2CCN(c3ccccc3)CC2)n1-c1ccccc1 | inactive | – |
